# In article PMC7819943, “Rice protein-binding microarrays: a tool to detect cis-acting elements near promoter regions in rice”:
# Over roughly 35,000 sequences, “fluorescence intensity (a.u.)” has its median near 10,000; the highest 2% begin near 52,000. This is one part of a sample in which the highest values are shown more often than they occur.
# Target: T1, OsWOX13 (Oryza sativa, UniProt Q5QMM3 1-267)
# T1 sequence: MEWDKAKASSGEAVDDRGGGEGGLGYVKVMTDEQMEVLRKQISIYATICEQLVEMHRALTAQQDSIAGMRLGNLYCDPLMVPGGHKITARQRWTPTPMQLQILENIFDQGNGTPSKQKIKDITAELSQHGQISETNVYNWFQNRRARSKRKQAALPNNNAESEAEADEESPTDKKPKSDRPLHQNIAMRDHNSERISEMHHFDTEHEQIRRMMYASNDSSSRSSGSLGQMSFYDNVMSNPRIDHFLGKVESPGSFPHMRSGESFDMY
# Assay: protein-binding microarray (RPBM); PBS, 2% BSA, 51.3 ng/ul salmon testes DNA, 50 uM zinc acetate, 200 nM TF, 25 C, 1 h; high values mean tight binding
# Details: protein: recombinant; tags: N-terminal polyhistidine and DsRed monomer fusion (pET32a); label: CyDye5-dUTP incorporated in the synthesized complementary strand; 3' TTTTT single-stranded linker to array surface; dsDNA, one strand shown
# In short: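 A custom Agilent array was converted to double-stranded form by primer extension with Cy5-dUTP and blocked with 2% BSA. Protein at 200 nM in PBS with 2% BSA, salmon testes DNA and 50 µM zinc acetate was applied for 1 h at 25 °C, followed by washing. The proteins were polyhistidine–DsRed N-terminal fusions of transcription factors, expressed in E. coli BL21-CodonPlus and Ni–NTA-purified. The binding signal is per-feature fluorescence intensity (arbitrary units) from an Axon 4000B scanner.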
row,Sequence,binding signal
1,GTTAGGGTTTTCTTTTGATTGTCAGGGTTTTCTTTTGATTCGGAGTCACCTAGTGCAG,3960 fluorescence intensity (a.u.)
2,TGGAGAGTTTTGATTGGTTGGGAAGAGAATGTTGATAGAGCGGAGTCACCTAGTGCAG,20200 fluorescence intensity (a.u.)
3,AATTAATCATGCGTTAATGGACCGTTCCGTTTTCCGTGTTCGGAGTCACCTAGTGCAG,20900 fluorescence intensity (a.u.)
4,TTTGGGTGTTAGTGTCTTAATTAGTGTGTGAGCCCCATCCCGGAGTCACCTAGTGCAG,3790 fluorescence intensity (a.u.)
5,AATAATTTGCCAATACCAACATTTTACTATAAATACTTATCGGAGTCACCTAGTGCAG,5410 fluorescence intensity (a.u.)
6,TTATCAATCTACATCGTTATAATTTAGTTCCACCGTAATTCGGAGTCACCTAGTGCAG,19800 fluorescence intensity (a.u.)
7,TATGAATGACATATAAACAGATAATCGTGTTCACCGAATGCGGAGTCACCTAGTGCAG,20900 fluorescence intensity (a.u.)
8,CTAATTGATTAGTAAACTATTTATATAGGACTGTTGTTTTCGGAGTCACCTAGTGCAG,58300 fluorescence intensity (a.u.)
9,AACAATTTGATCAAGAGTTGACCGAGATAATCCCACTTGCCGGAGTCACCTAGTGCAG,4370 fluorescence intensity (a.u.)
10,CGTGGTCTCTAATTTGTTTTGTTCGTTCTCCTTTCTTGTTCGGAGTCACCTAGTGCAG,4660 fluorescence intensity (a.u.)
11,ACTGATTGATTTGGAAGGAGAGAAATACTATGTTGGGTTTCGGAGTCACCTAGTGCAG,63700 fluorescence intensity (a.u.)
12,AAGTGATTGAAATTTAATTCATGATCCTAAACCATACAACCGGAGTCACCTAGTGCAG,53200 fluorescence intensity (a.u.)
13,CACAATTCCTTCTAATTATTTGATAATCAAGTTTCTCCTTCGGAGTCACCTAGTGCAG,9620 fluorescence intensity (a.u.)
14,ACTTATATTCTTTAACTTATGATTGGAGGTATATACTATACGGAGTCACCTAGTGCAG,5760 fluorescence intensity (a.u.)
15,TTGTTAATTACCTTGTTTAATTAATTTCGCTAGCTTAGATCGGAGTCACCTAGTGCAG,44700 fluorescence intensity (a.u.)
16,TTAAAATAATTGACAAGATAGATTAATATTTGGTATATCACGGAGTCACCTAGTGCAG,26400 fluorescence intensity (a.u.)
17,ACCCTTTCAATCATCCTCCTCCAGCAGAGCAAGCAGCCAACGGAGTCACCTAGTGCAG,11000 fluorescence intensity (a.u.)
18,GATGATTGACTTATTATGCTATAATAATATGCTGAATGAACGGAGTCACCTAGTGCAG,40600 fluorescence intensity (a.u.)
19,AATTAATTTCTAAATACAATCATTATTCACCTCGTAATATCGGAGTCACCTAGTGCAG,7210 fluorescence intensity (a.u.)
20,ATTAGTTGGATTGATTCAAACAAAGAGGTGATAATAATTGCGGAGTCACCTAGTGCAG,11900 fluorescence intensity (a.u.)
21,AAATTGACAAGATAGATCAATATATAATATATCACTACACCGGAGTCACCTAGTGCAG,10200 fluorescence intensity (a.u.)

row,Sequence,binding signal
1,ATTGATTGACCGAGCGCACTACTCTTTATCTTTTCGATTGCGGAGTCACCTAGTGCAG,64900 fluorescence intensity (a.u.)
2,GAAATTGATTTATCCAGGGAAACTGTCGTGACAAATTTCGCGGAGTCACCTAGTGCAG,49300 fluorescence intensity (a.u.)
3,ATATGATAATAATTATTTAAAGAAATAAATTTATTTTGGACGGAGTCACCTAGTGCAG,28700 fluorescence intensity (a.u.)
4,TCGCTTTGATTGACACTAAGAACCTCGCTGCGCATCTCGTCGGAGTCACCTAGTGCAG,58600 fluorescence intensity (a.u.)
5,TTTAATTAATTGTAGGACAAGATAGCAAACGTGTGGCTACCGGAGTCACCTAGTGCAG,59900 fluorescence intensity (a.u.)
6,CTTTAGTCTCTGACACTAATTTAGAGTATTAAATATAGACCGGAGTCACCTAGTGCAG,3810 fluorescence intensity (a.u.)
7,TGGAACATTGTTGATTGGCGAGCTGGCACGCATGCTAGGTCGGAGTCACCTAGTGCAG,18600 fluorescence intensity (a.u.)
8,AGATGCTGATTGGTTGCGAACTATCTGTTCAATTTGCATCCGGAGTCACCTAGTGCAG,46300 fluorescence intensity (a.u.)
9,AGTTAATTAATTAGTCCATCCAAGGAAGGAGTATATGATTCGGAGTCACCTAGTGCAG,55800 fluorescence intensity (a.u.)
10,AATGAATGACTGTCACAGTTCGATGATGTGACTATATATGCGGAGTCACCTAGTGCAG,16600 fluorescence intensity (a.u.)
11,GTGATTGAAATGGATCCTGGTCGGAAATGAATCCTGGTCGCGGAGTCACCTAGTGCAG,43700 fluorescence intensity (a.u.)
12,TTTGATGGGAATTTGTTTCAGATATGCTTACGTGCACATACGGAGTCACCTAGTGCAG,13800 fluorescence intensity (a.u.)
13,AGCTAGCTTTGACTAATCAATCAGCAGCTAATTTCAGTCTCGGAGTCACCTAGTGCAG,13700 fluorescence intensity (a.u.)
14,ACTATTATATTGATCAATTGATTACATAATTCACGTGTCGCGGAGTCACCTAGTGCAG,43700 fluorescence intensity (a.u.)
15,CACATACTATACTACATTAATTATATTCTGATGAAATCCGCGGAGTCACCTAGTGCAG,4130 fluorescence intensity (a.u.)
16,TTGATTAAATACAAAATTAATAGTCAAAGTTTTAAAAGTTCGGAGTCACCTAGTGCAG,18200 fluorescence intensity (a.u.)
17,AGTTAACATGATTTATGATAATTTTAATGTAAATGGTATACGGAGTCACCTAGTGCAG,16700 fluorescence intensity (a.u.)
18,AGTTTGGATTTTGGTTGAAATTGAAGATAATGTGACTGAACGGAGTCACCTAGTGCAG,3240 fluorescence intensity (a.u.)
19,GACAAATTATGGCATTTTAAAATCCAAAATATGGAAAGGGCGGAGTCACCTAGTGCAG,14600 fluorescence intensity (a.u.)
20,GTAATTAACAGCAATCAGCAAGTGGCCTAATTGCCAACCTCGGAGTCACCTAGTGCAG,56700 fluorescence intensity (a.u.)
21,ATGATTTGCATGATTGCTTGCTTGCTTGCTGCTATGGCCACGGAGTCACCTAGTGCAG,62700 fluorescence intensity (a.u.)
